Laboratory results as given in PubChem BioAssay (NCATS).
Inconclusive results are not listed. Entries that show only a call come without a potency. Activity calls are given as the source filed them. Unless noted, calls follow the shape of the full dose curve.

Key:
[1] = biological target: Peroxisome proliferator-activated receptor delta (Homo sapiens) (UniProt Q03181); test: qHTS assay for small molecule agonists of peroxisome proliferator-activated receptor delta signaling (AID 588534)
Summary of the method: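 Cell-based beta-lactamase reporter assay run in agonist mode: cells seeded and incubated 5 hrs at 37 C, compounds added and incubated 18 hrs at 37 C. CCF4 dye fluorescence read after 2 hrs at RT; EC50 and efficacy from Hill fits.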

[2] = qHTS assay for small molecule antagonists of peroxisome proliferator-activated receptor delta signaling (AID 588535; active = well fitted inhibition curve with a large enough effect in the signal ratio, with a control signal flat, not every such curve was filed as active; the % refers to the signal ratio;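 as to max response: cells co-treated with a PPAR-delta agonist as stimulator during compound exposure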); conditions: HEK293T PPARd-UAS-bla, beta-lactamase FRET ratio, 18 h; 460 nm channel
Summary of the method: (§1)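 GeneBLAzer PPAR-delta-UAS-bla HEK293T cells in medium with 2% charcoal/dextran FBS were preincubated 5 hrs at 37 C, then given compounds, incubated 18 hrs at 37 C, and read by CCF4 beta-lactamase fluorescence; IC50 from Hill fits.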

[3] = biological target: Peroxisome proliferator-activated receptor delta (Homo sapiens) (UniProt Q03181); test: as above
Summary of the method: as §1

[4] = biological target: Peroxisome proliferator-activated receptor gamma (Homo sapiens) (UniProt P37231); test: qHTS assay for small molecule agonists of peroxisome proliferator-activated receptor gamma signaling (AID 588536; active = well fitted curve in the direction sought with a large enough effect in the signal ratio, with a control signal flat, not every such curve was filed as active; the % refers to the signal ratio)
Peroxisome proliferator-activated receptor gamma (Homo sapiens), sequence (P37231 whole entry, looked up): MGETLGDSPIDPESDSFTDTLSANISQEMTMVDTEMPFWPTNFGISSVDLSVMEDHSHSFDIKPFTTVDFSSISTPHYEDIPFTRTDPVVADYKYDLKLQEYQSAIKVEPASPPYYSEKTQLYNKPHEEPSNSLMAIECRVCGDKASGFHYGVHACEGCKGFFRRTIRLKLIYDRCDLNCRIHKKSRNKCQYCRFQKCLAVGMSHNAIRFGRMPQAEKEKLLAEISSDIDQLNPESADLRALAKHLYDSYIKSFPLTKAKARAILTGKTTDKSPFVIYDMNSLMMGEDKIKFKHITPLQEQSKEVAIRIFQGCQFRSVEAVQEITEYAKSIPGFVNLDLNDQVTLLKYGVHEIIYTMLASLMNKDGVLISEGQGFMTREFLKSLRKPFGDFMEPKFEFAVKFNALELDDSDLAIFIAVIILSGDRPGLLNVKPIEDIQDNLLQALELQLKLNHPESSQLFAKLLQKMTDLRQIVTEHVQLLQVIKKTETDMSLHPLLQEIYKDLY
Summary of the method: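 Ratiometric blue/green fluorescence (405 nm excitation; 460 and 530 nm emission) from CCF4-loaded HEK293 reporter cells serves as signal. Exposure to test compounds lasts 16 h at 37 C in medium containing 1% charcoal/dextran-treated serum.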

[5] = biological target: Peroxisome proliferator-activated receptor gamma (Homo sapiens) (UniProt P37231); test: qHTS assay for small molecule antagonists of peroxisome proliferator-activated receptor gamma signaling (AID 588537; active = well fitted inhibition curve with a large enough effect in the signal ratio, with a control signal flat, not every such curve was filed as active; the % refers to the signal ratio;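 also: reporter cells co-stimulated with 50 nM rosiglitazone agonist during compound treatment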)
Summary of the method: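 PPAR-gamma-UAS-bla HEK293 cells (3000/well, 1% charcoal/dextran-stripped FBS) were preincubated 6-6.5 h at 37 C, given titrated compounds, then stimulated with 50 nM rosiglitazone for 16 h. Beta-lactamase activity was read with CCF4 dye; IC50 came from Hill fits.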

[6] = biological target: Retinoic acid receptor RXR-alpha (Homo sapiens) (UniProt P19793); test: qHTS assay for small molecule agonists of retinoid X receptor alpha signaling (AID 588544)
Retinoic acid receptor RXR-alpha (Homo sapiens), sequence (P19793 whole entry, looked up): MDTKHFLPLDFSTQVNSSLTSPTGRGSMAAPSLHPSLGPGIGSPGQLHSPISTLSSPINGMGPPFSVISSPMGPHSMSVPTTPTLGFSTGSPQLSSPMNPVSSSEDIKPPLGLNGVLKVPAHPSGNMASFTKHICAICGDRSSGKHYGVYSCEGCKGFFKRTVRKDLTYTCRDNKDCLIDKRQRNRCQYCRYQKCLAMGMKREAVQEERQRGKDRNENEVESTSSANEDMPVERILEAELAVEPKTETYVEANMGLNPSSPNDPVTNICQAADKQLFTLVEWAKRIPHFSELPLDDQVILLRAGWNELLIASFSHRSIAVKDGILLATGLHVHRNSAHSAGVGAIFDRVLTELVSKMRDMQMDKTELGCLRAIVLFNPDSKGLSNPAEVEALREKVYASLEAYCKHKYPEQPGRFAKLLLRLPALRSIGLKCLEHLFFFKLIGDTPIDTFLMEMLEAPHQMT

[7] = biological target: Thyroid hormone receptor beta (Homo sapiens) (UniProt P10828); test: qHTS assay for small molecule agonists of thyroid hormone receptor beta signaling (AID 588545)
Thyroid hormone receptor beta (Homo sapiens), sequence (P10828 whole entry, looked up): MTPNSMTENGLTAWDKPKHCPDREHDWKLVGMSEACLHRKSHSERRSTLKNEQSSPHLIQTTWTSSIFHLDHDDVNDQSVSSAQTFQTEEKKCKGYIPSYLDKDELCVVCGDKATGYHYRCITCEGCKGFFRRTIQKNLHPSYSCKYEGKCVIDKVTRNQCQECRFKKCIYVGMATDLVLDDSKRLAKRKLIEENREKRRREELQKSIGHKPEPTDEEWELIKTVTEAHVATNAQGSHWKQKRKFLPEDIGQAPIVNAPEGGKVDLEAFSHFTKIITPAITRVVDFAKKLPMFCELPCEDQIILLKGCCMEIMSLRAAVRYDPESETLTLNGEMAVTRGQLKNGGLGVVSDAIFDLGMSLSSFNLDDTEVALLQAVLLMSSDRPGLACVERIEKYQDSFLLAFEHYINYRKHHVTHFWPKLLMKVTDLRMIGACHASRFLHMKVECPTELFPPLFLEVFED
Summary of the method: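 In this cell-based screen, titrated compounds act on HEK 293 cells held in medium with 2% charcoal/dextran FBS, NEAA and pyruvate for 18 hrs at 37 C. Responses are expressed relative to T3 (10 nM) as 100% and basal DMSO as 0%.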

[8] = biological target: Thyroid hormone receptor beta (Homo sapiens) (UniProt P10828); test: qHTS assay for small molecule antagonists of thyroid hormone receptor beta signaling (AID 588547; active = well fitted inhibition curve with a large enough effect in the signal ratio, with a control signal flat, not every such curve was filed as active; the % refers to the signal ratio;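 also: cells stimulated with 0.4 nM T3 agonist during compound exposure; series mostly up to about 77 µM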); conditions: TR-UAS-bla HEK293, beta-lactamase ratio, antagonist mode, 18 h
Summary of the method: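 TR-UAS-bla GripTite HEK293 cells in 2% charcoal/dextran FBS medium were preincubated 4 h at 37 C, given compound (0.59 nM to 92 uM) plus 0.4 nM T3 (final) for 18 h, then CCF4 for 2 h at RT; Hill fit gave IC50.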

[9] = qHTS assay for small molecule agonists of the antioxidant response element (ARE) signaling pathway (AID 651741; active = well fitted activation curve with a large enough effect in the signal ratio; the % refers to the signal ratio; also: potency is read from the fitted curve at half-maximal effect)
Summary of the method: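 ARE-bla HepG2 cells (beta-lactamase reporter under ARE control) were plated at 2,000 cells/well, preincubated 5 h at 37 C/5% CO2, then treated with DMSO-dissolved compounds for 16 h at 37 C; LiveBLAzer B/G FRET substrate added, fluorescence read after 2 h at room temperature.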

[10] = qHTS assay for small molecule activators of the p53 signaling pathway (AID 651743; active = well fitted activation curve with a large enough effect in the signal ratio, not every such curve was filed as active; the % refers to the signal ratio; also: series mostly up to about 92 µM); conditions: HCT-116 p53RE-bla, beta-lactamase FRET ratio, 16 h; activation: stronger effect = higher value
Summary of the method: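 p53RE-bla HCT-116 cells with a stably integrated beta-lactamase reporter under p53 response elements were plated, rested 5 hours at 37 C/5% CO2, then exposed to compounds in DMSO for 16 hours at 37 C. LiveBLAzer B/G FRET substrate was read after 2 hours at room temperature.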

[11] = biological target: Peroxisome proliferator-activated receptor alpha (Homo sapiens) (UniProt Q07869); test: qHTS assay for small molecule agonists of the peroxisome proliferator-activated receptor alpha (PPARalpha) signaling pathway (AID 651778; active = well fitted curve in the direction sought with a large enough effect; an effect the other way counts as inactive or inconclusive); conditions: PathHunter PPARalpha complementation, chemiluminescence, 6 h; max response: stronger effect = higher value
Peroxisome proliferator-activated receptor alpha (Homo sapiens), sequence (Q07869 whole entry, looked up): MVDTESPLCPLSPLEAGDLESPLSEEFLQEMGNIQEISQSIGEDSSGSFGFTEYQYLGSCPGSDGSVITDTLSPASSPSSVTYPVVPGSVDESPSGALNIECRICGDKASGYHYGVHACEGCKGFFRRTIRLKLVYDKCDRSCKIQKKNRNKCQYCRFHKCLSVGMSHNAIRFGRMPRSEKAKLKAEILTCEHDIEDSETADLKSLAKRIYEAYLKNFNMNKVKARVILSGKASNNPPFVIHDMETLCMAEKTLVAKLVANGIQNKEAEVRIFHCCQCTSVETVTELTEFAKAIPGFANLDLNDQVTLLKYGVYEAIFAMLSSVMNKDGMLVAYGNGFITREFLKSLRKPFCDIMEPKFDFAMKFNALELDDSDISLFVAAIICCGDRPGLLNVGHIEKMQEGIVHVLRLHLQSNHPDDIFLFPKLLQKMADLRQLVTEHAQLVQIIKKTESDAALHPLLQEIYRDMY
Summary of the method: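 Cells plated at 2,000/well and held overnight at 37 C, 5% CO2, then compound added by pin tool for 6 hr; after PathHunter detection reagent and 60 min at room temperature, chemiluminescence from enzyme complementation was read.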

[12] = qHTS assay for small molecule agonists of the antioxidant response element (ARE) signaling pathway measured by Nrf2-dependant transcriptional activity (AID 720636; active = well fitted curve in the direction sought with a large enough effect in the repeat runs; an effect the other way counts as inactive or inconclusive)
Summary of the method: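 ARE-luc HepG2 cells carrying an Nrf2-responsive luciferase reporter were plated in medium with 1% dialyzed FBS, left 6 hr at 37 C to attach, then exposed to compound for 16 hr. Luciferase luminescence was read after ONE-Glo addition.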

[13] = qHTS assay for small molecule agonists of the antioxidant response element (ARE) signaling pathway measured by Nrf2-dependant transcriptional activity - cell viability counter screen (AID 720653; active = well fitted curve in the direction sought with a large enough effect in the repeat runs; an effect the other way counts as inactive or inconclusive); conditions: ARE-bla HepG2 viability, CellTiter-Glo ATP luminescence, 16 h; max response: stronger effect = lower value
Summary of the method: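 ARE-bla HepG2 cells (2,000/well) rested 5 hrs at 37C/5% CO2, then exposed to compounds in DMSO for 16 hrs. Viability was read in the same wells as intracellular ATP by luminescence, 30 min at room temperature after reagent addition.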

[14] = qHTS assay for cell viability of HEK293 cells (AID 743288; active = well fitted curve in the direction sought with a large enough effect; an effect the other way counts as inactive or inconclusive; also: nearly all actives have a fitted effect of over 50% in size); conditions: ATP luminescence (CellTiter-Glo), 18 h; max response: stronger effect = lower value
Summary of the method: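 Luminescent ATP quantitation served as the viability read-out. Cells (parental HEK293, 2,000/well) received compounds after at least 5 h at 37 C and were exposed for 18 h before a 30 min room-temperature reagent step.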

[15] = biological target: Vitamin D3 receptor (Homo sapiens) (UniProt P11473); test: qHTS assay for small molecule antagonists of vitamin D receptor signaling (AID 588541);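 also: receptor activated by calcitriol during compound treatment; series mostly up to about 77 µM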
Vitamin D3 receptor (Homo sapiens), sequence (P11473 whole entry, looked up): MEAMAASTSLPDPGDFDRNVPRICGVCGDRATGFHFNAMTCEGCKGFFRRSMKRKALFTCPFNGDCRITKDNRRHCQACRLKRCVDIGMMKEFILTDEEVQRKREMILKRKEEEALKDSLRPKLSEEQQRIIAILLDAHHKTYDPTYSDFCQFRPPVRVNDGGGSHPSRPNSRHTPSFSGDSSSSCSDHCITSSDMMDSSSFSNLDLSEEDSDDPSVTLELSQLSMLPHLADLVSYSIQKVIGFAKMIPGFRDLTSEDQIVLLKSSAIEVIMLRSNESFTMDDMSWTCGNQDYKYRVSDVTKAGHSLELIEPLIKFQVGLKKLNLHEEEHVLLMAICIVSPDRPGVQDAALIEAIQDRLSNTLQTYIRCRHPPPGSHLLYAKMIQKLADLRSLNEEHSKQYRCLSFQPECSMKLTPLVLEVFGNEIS
Summary of the method: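 VDR-UAS-bla HEK293T cells (2000/well, 2% charcoal-stripped FBS) were treated with titrated compounds plus 1-alpha,25-dihydroxyvitamin D3 (50 nM or 3 nM final) for 16 h at 37 C. CCF4 beta-lactamase fluorescence was read; Hill fits gave IC50.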

[16] = qHTS assay for small molecule antagonists of retinoid X receptor alpha signaling (AID 588546; active = well fitted inhibition curve with a large enough effect in the signal ratio, with a control signal flat, not every such curve was filed as active; the % refers to the signal ratio;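 also: cells stimulated with 9-cis-retinoic acid as agonist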); conditions: HEK293T RXRa-UAS-bla, beta-lactamase ratio, antagonist mode; measured here: W530 green channel, cytotoxicity proxy
Summary of the method: (§2)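 Beta-lactamase reporter inhibition, read as CCF4 fluorescence ratio (ex 405, em 460/530 nm) after 2 h at RT. HEK293T UAS-bla cells, 2500/well, were stimulated with 9-cis-RA at 500 or 100 nM final alongside test compound for 18 h at 37 C.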

[17] = biological target: Retinoic acid receptor RXR-alpha (Homo sapiens) (UniProt P19793); test: as above; conditions: HEK293T RXRa-UAS-bla, beta-lactamase ratio, antagonist mode
Summary of the method: as §2

[18] = qHTS assay for cell viability of the p53RE-bla HCT-116 cell line (AID 743292; active = well fitted curve in the direction sought with a large enough effect; an effect the other way counts as inactive or inconclusive; also: nearly all actives have a fitted effect of over 55% in size)
Summary of the method: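 CellSensor p53RE-bla HCT-116 cells, 4,000/well, preincubated 5 h at 37 C, then exposed to compounds in DMSO for 16 h at 37 C. Viability read as CellTiter-Glo luminescence (intracellular ATP) after 30 min at room temperature.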

[19] = biological target: Nuclear receptor subfamily 1 group I member 2 (Rattus norvegicus) (UniProt Q9R1A7); test: qHTS assay for small molecule activators of the rat pregnane X receptor (rPXR) signaling pathway (AID 651751; call rule not given here); conditions: rPXR reporter cells, luciferase (One-Glo), 24 h
Nuclear receptor subfamily 1 group I member 2 (Rattus norvegicus), sequence (Q9R1A7 whole entry, looked up): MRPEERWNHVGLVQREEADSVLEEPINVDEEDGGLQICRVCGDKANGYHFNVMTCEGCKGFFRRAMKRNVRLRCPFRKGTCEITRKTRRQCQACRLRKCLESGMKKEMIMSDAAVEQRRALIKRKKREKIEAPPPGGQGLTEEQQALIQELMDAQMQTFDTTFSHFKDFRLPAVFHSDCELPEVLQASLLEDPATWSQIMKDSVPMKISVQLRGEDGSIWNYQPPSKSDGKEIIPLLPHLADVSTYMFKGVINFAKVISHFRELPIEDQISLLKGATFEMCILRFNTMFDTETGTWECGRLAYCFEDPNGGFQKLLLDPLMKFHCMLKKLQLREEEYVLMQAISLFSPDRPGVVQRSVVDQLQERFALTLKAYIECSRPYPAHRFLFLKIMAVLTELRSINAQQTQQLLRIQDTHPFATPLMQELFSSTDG

[20] = qHTS assay for small molecule activators of the human pregnane X receptor (PXR) signaling pathway (AID 720659; call rule not given here)
[21] = biological target: Vitamin D3 receptor (Homo sapiens) (UniProt P11473); test: qHTS assay for small molecule agonists of vitamin D receptor signaling (AID 588543)
Summary of the method: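 Measured: β-lactamase reporter activity (CCF4, 405 nm excitation, 460/530 nm emission) in HEK293T VDR-UAS-bla cells after 16 h compound exposure at 37 °C. Normalization against 50 nM 1α,25-dihydroxyvitamin D3 and DMSO; Hill-fit EC50.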

[22] = qHTS assay for small molecule agonists of retinoid X receptor alpha signaling (AID 588544); conditions: HEK293T RXRa-UAS-bla, beta-lactamase reporter, 18 h; 530 nm emission
[23] = qHTS assay for small molecule activators of the nuclear factor-kappa B (NF-kB) signaling pathway (AID 651749; active = well fitted activation curve with a large enough effect in the signal ratio; the % refers to the signal ratio; also: series mostly up to about 77 µM); conditions: NF-kB-bla ME-180 cells, beta-lactamase FRET ratio, 16 h; activation: stronger effect = higher value
Summary of the method: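 ME-180 cells stably carrying a beta-lactamase reporter under an NF-kB response element were exposed to compound or DMSO vehicle for 16 hr at 37C, 5% CO2. Pathway activation was read by FRET, since reporter expression disrupts FRET.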

[24] = qHTS assay for environmental chemicals that activate the Aryl hydrocarbon Receptor (AhR) signaling pathway (AID 651777; active = well fitted curve in the direction sought with a large enough effect; an effect the other way counts as inactive or inconclusive; also: nearly all actives have a fitted effect of over 15% in size); conditions: 1A2-DRE human hepatoma cells, luciferase, 24 h; activation: stronger effect = higher value
Summary of the method: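 Human hepatoma 1A2-DRE cells, stably carrying a dioxin response element and CYP1A2 promoter driving luciferase, were exposed to compounds for 24 hr at 37 C and 5% CO2. Luciferase signal was then read after 30 min One-Glo at room temperature.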

Peroxisome proliferator-activated receptor delta (Homo sapiens), sequence (Q03181 whole entry, looked up): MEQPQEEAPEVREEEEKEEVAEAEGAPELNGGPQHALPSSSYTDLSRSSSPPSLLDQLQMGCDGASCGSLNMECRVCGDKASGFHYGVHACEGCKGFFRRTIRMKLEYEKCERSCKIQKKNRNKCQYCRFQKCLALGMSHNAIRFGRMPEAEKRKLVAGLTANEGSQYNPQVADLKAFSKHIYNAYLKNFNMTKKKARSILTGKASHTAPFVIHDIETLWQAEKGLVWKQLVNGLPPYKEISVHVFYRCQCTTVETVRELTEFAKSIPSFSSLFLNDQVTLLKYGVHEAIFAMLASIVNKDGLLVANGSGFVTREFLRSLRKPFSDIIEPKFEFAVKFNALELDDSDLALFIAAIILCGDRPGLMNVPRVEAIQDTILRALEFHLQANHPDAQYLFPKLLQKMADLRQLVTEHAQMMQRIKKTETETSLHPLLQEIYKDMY

## Oc1ccc(O)c2c(O)cccc12
[1]
  outcome: inactive

## Cc1ccc(Cl)cc1
[1]
  outcome: inactive

## CC(O)COC(C)(C)C (stereo not given)
[1]
  outcome: inactive

## COCCOC(=O)c1ccccc1C(=O)OCCOC
[1]
  outcome: inactive

## c1cc2c3c(c1)ccc1cccc(c13)C2
[1]
  outcome: inactive

## CCSC(=O)N(CC(C)C)CC(C)C
[1]
  outcome: inactive

## Nc1nccs1
[1]
  outcome: inactive

## CCCCCc1ccc(N)cc1
[1]
  outcome: inactive

## Cc1cc(-c2ccc(N=Nc3cc(S(=O)(=O)O)c4ccccc4c3N)c(C)c2)ccc1N=Nc1cc(S(=O)(=O)O)c2ccccc2c1N
[1]
  outcome: inactive

## Clc1cc(Cl)c(Cl)cc1Cl
[1]
  outcome: inactive

## CCOC(=O)C(C)C(C)=O (stereo not given)
[1]
  outcome: inactive

## CCCCCCCOC(=O)c1ccccc1C(=O)OCCCCCCC
[1]
  outcome: inactive

## CC(=O)c1nccs1
[1]
  outcome: inactive

## CCOCCOCCOCC
[1]
  outcome: inactive

## CC(C)[C@H](C(=O)O[C@H](C#N)c1cccc(Oc2ccccc2)c1)c1ccc(Cl)cc1
[1]
  outcome: inactive
[2]
  max response: 2%
[3]
  Potency: inactive
[4]
  Potency: inactive
[5]
  Potency: inactive
[6]
  Potency: inactive
[7]
  Potency: inactive
[8]
  activity change % (negative = inhibition): -0.522% (inactive)
[9]
  Potency: 61.1 µM (active)
[10]
  activation: -0.0449% (inactive)
[11]
  max response: 0.0129% (inactive)
[12]
  Potency: inactive
[13]
  max response: 6.41% (inactive)
[14]
  max response: -17.9% (inactive)

## CCCCCCCCCCCCCO
[1]
  outcome: inactive

## COC(=O)c1ccccc1
[1]
  outcome: inactive

## Cc1cc(Cl)ccc1N=CN(C)C
[1]
  outcome: inactive
[4]
  Potency: inactive
[5]
  Potency: inactive
[15]
  Potency: inactive
[6]
  Potency: inactive
[16]
  max response: -3.88%
[17]
  max response: -16.2% (inactive)
[9]
  Potency: inactive
[10]
  activation: 0.7% (inactive)
[11]
  max response: -0.583% (inactive)
[12]
  Potency: inactive
[14]
  max response: -10.1% (inactive)
[18]
  Potency: inactive
[19]
  max response: 1.62% (inactive)
[20]
  outcome: inactive

## COc1c(Cl)ccc(Cl)c1C(=O)O
[1]
  outcome: inactive

## OCCOCCOCCOCCO
[1]
  outcome: inactive

## FC(F)(F)c1ccc(Cl)c(Cl)c1
[1]
  outcome: inactive

## Cc1cccc(C)c1[N+](=O)[O-]
[1]
  outcome: inactive

## Cc1cc(C(=O)O)ccc1[N+](=O)[O-]
[1]
  outcome: inactive

## O=[N+]([O-])c1cc(N(CCO)CCO)ccc1NCCO
[1]
  outcome: inactive

## Cc1ccccc1C=O
[1]
  outcome: inactive

## CC1(C)C(=O)NC(=O)N1CO
[1]
  outcome: inactive

## O=c1[nH]ncc2ccccc12
[1]
  outcome: inactive

## CCOC(=O)C1OC1c1ccccc1 (stereo not given)
[1]
  outcome: inactive

## CCOc1cccc(N)c1
[1]
  outcome: inactive

## COCCO
[1]
  outcome: inactive

## O=[N+]([O-])c1cccc(I)c1
[1]
  outcome: inactive

## CC(C)(N=C=O)c1cccc(C(C)(C)N=C=O)c1
[1]
  outcome: inactive

## C/C=C/C=C/C=O
[1]
  outcome: inactive

## Nc1cc([N+](=O)[O-])ccc1C(=O)O
[1]
  outcome: inactive

## C=C(C)C(=O)OCCC[Si](OC)(OC)OC
[1]
  outcome: inactive

## [CH3][Sn]([CH3])([Cl])[Cl]
[1]
  outcome: inactive
[2]
  max response: 1.89%
[3]
  Potency: inactive
[4]
  Potency: inactive
[5]
  Potency: inactive
[15]
  Potency: inactive
[21]
  outcome: inactive
[22]
  max response: -7.56%
[6]
  Potency: inactive
[7]
  Potency: inactive
[16]
  max response: -2.31%
[17]
  max response: -24.3% (inactive)
[8]
  activity change % (negative = inhibition): 0.969% (inactive)
[23]
  activation: 0.645% (inactive)
[24]
  activation: -0.285% (inactive)
[11]
  max response: -1.2% (inactive)
[12]
  Potency: inactive
[13]
  max response: 3.28% (inactive)
[14]
  max response: -9.37% (inactive)
[18]
  Potency: inactive
[19]
  max response: -0.47% (inactive)
[20]
  outcome: inactive

## CC(=O)OCc1ccco1
[1]
  outcome: inactive
